For 5 molecules, cell viability results are on record in the supplement of paper PMC6992640.

Some test systems named below: HCI01; HCI03; HCI09; HCI11; HCI13; HCI16; UCD52; WHIM2; WHIM30.
What all share (test): cell viability (% of vehicle); higher = less cytotoxic
Holding throughout (conditions): 10 µM; 72 h

Molecules are shown by their SMILES. ± gives the standard deviation of the averaged measurements.
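Note: PDX cells carrying CMV promoter-driven luciferase, viability read as total photon flux per second by IVIS imaging following D-luciferin, vehicle control 0.1% DMSO.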

As for `Nc1nc(=O)c2c(CCc3ccc(C(=O)NC(CCC(=O)O)C(=O)O)cc3)c[nH]c2[nH]1.O.[Na+]` (stereo not given) [Pemetrexed disodium hemipenta hydrate], the cell viability in the assay with HCI01 turned out to be 97.24 ± 0.52; with HCI03, 95.8; in the assay on HCI09 (cells of a triple-negative luminal androgen receptor type breast cancer xenograft) it was 93.8 ± 24; with HCI11, 91.3; in the assay on HCI13 (cells of an ER-positive luminal breast cancer xenograft), 90 ± 7.8; with HCI16, 69.3. Besides, the cell viability turned out to be 95.4 ± 1.8 in the assay with UCD52, 90.47 ± 0.25 in the assay with WHIM2 and 119 ± 36 with WHIM30.

For `FC(F)(F)c1ccc(C=Cc2nc(COc3ccc(CCCCn4ccnn4)cc3)co2)cc1` [Mubritinib (TAK 165)], the cell viability with HCI01 stood at 111 ± 4; with HCI03 it was 89.9; with HCI09, 26.1 ± 3.1; in the assay on HCI11 (cells of an ER-positive luminal breast cancer xenograft) it was 62.2; with HCI13, 65.54 ± 0.49; in the assay with HCI16, 124. The values for the cell viability in the assay on UCD52 (cells of a triple-negative basal-like breast cancer xenograft), in the assay on WHIM2 (cells of a triple-negative basal-like breast cancer xenograft) and with WHIM30 were 56.43 ± 0.074, 120 ± 31 and 63.1 ± 6.1, respectively.

With `Cc1nnc(NS(=O)(=O)c2ccc(N)cc2)s1` [Sulfamethizole], the cell viability was 102 ± 17 in the assay with HCI01; 119 in the assay on HCI03 (cells of an ER-positive luminal breast cancer xenograft); 91.2 ± 4.5 in the assay on HCI09; 87 in the assay with HCI11; 89.2 ± 14 in the assay with HCI13; 114 in the assay on HCI16 (cells of a triple-negative basal-like breast cancer xenograft). The cell viability in the assay with UCD52 was found to be 81.2 ± 3.9; in the assay with WHIM2, 91.3 ± 4.2; with WHIM30, 88.3 ± 5.

As to `CC(=O)Nc1cccc(-n2c(=O)n(C3CC3)c(=O)c3c(Nc4ccc(I)cc4F)n(C)c(=O)c(C)c32)c1`, the cell viability is 103 ± 34 with HCI01; 94 with HCI03; 82.1 ± 34 with HCI09; 98.3 in the assay on HCI11; 110 ± 16 in the assay with HCI13; 120 in the assay with HCI16. Further, the cell viability in the assay with UCD52 turned out to be 48 ± 14; in the assay with WHIM2, 74.2 ± 8.9; in the assay with WHIM30, 133 ± 24.

On to `CC1CCN(C(=O)CC#N)CC1N(C)c1ncnc2[nH]ccc12` (stereo not given), for which the cell viability in the assay on HCI01 (cells of a triple-negative basal-like breast cancer xenograft) was 169 ± 6.3; in the assay on HCI03, 143; with HCI09, 81.1 ± 1.5; with HCI11, 110; in the assay with HCI13, 126 ± 11; in the assay with HCI16, 151. Also, the cell viability in the assay on UCD52 is 136 ± 23; in the assay on WHIM2, 95.8 ± 7.4; in the assay on WHIM30 (cells of a triple-negative basal-like breast cancer xenograft), 160.4 ± 0.81.
